Results on 29 molecules are retold here after PubChem BioAssay (NCATS).

“And” between values parts separate entries of the source, which are not always exact repeats. Equal entries are not always repeated. Records with an inconclusive call do not appear. The source made the active and inactive calls. Calls come from the whole dose curve; as a rule, active = well fitted inhibition curve with a large enough effect; inconclusive = small, poorly fitted or top-dose-only effect; inactive = flat fitted curve, though single readings scatter.
% is set by controls: 0 for no effect and ±100 for the full control effect; potency is the fitted concentration of half-maximal effect.

In the test the test system is HEK293. Put plainly: Cytotoxic Profiling of Annotated Libraries Using Quantitative High-Throughput Screening (AID 1296008). Note: nearly all actives have a fitted effect of over 60% in size. Conditions: Five cell lines viability, CellTiter-Glo ATP luminescence, 48-72 h; max response: active compounds read low. The method, boiled down:
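Cytotoxicity was measured as CellTiter-Glo ATP luminescence, read after 10 min at room temperature. Compound treatment of the cells lasted 48 or 72 hr at 37 degrees Celsius in a qHTS format.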
In general terms: Cellular ATP, detected with luciferase, serves as a proxy for viable cell number.
Take `C/C=C(\C)C(=O)OC1CC2C(CC=C3CC(OC4CC(OC)C(OC5CC(OC)C(OC6OC(C)C(OC7OC(CO)C(O)C(O)C7O)C(OC)C6O)C(C)O5)C(C)O4)CCC32C)C2(O)CCC(C(C)=O)C12C` (centres undefined): the max response was -9.26% (inactive).

For the molecule `Clc1ccc(OCC2=NCCN2)cc1Cl`, the molecule was called inactive.

`N#CC(OC1OC(COC2OC(CO)C(O)C(O)C2O)C(O)C(O)C1O)c1ccccc1` (centres undefined): the result was inactive.

For `C/C=C(\C)C(=O)OC1C(C)OC(OC2C(C)OC(OC3CCC4(C)C(=CCC5C4CCC4(C)C(C(C)OC6OC(COC7OC(CO)C(O)C(O)C7O)C(O)C(O)C6O)CCC54O)C3)CC2OC)C(O)C1OC` (centres undefined), the max response is -2.95% (inactive).

Take `CCCCCCn1c(=O)c(C(=O)Nc2ccc(C(=O)OCCC)cc2)c(O)c2ccccc21`: the molecule was called inactive.

Turning to `CCOc1ccccc1-n1c(C(C)N2CCN(C(=O)COc3ccc(Cl)cc3)CC2)nc2ccccc2c1=O` (centres undefined), the Potency was 4.11 µM (active) and 2.95 µM (active).

Regarding `CCN1C[C@]2(COC(=O)c3ccccc3N3C(=O)C[C@H](C)C3=O)CC[C@H](OC)[C@@]34[C@@H]5C[C@H]6[C@H](OC)[C@@H]5[C@](O)(C[C@@H]6OC)[C@](O)([C@@H](OC)[C@H]23)[C@@H]14`, the max response is 2.21% (inactive).

For `CN[C@H]1[C@H](O)[C@H](O[C@@H]2[C@@H](O)[C@H](O[C@H]3O[C@H]([C@H](C)O)[C@@H](O)[C@H](O)[C@H]3N)[C@@H](N)C[C@H]2N)OC[C@@]1(C)O`, the max response is -1.94% (inactive).

Regarding `CC(C)=C1CC[C@]23CO[C@H](C2)[C@@](O)(C(=O)O)CCC13` (some centres undefined), the call was inactive.

With `OC1(c2ccc(Cl)cc2)c2ccccc2C2=NCCN21` (centres undefined), the max response is -19.8% (inactive).

As for `CC[C@H]1CN2CC[C@H]1C[C@H]2[C@H](O)c1ccnc2ccc(OC)cc12`, the max response was -14.1% (inactive).

Take `C[C@@]12C[C@@H](c3ccoc3)OC(=O)C1CC[C@]1(C)[C@H]2[C@H]2C=C[C@]1(O)C(=O)O2` (some centres undefined): the molecule was classed as inactive.

In the case of `COC(=O)[C@@]12C(=O)C(C)C(=O)[C@]1(C)C(C)=C[C@H]1[C@]3(C=O)CC[C@H](OC(C)=O)C(C)(C)[C@H]3CC[C@@]12C` (some centres undefined), the molecule was classed as inactive.

Turning to `CCc1c(C(=O)C(N)=O)c2c(OCC(=O)OC)cccc2n1Cc1ccccc1`, the result was inactive.

Consider `CN(C)CCc1c[nH]c2ccc(CN3CCN(C)S3(=O)=O)cc12`, for which the max response was -0.516% (inactive).

As to `Cn1ncnc1COc1nn2c(-c3c(F)cccc3F)nnc2cc1C1CCC1`, the molecule was called inactive.

`CCN1C[C@]2(OC(=O)c3ccccc3NC(C)=O)CC[C@H](OC)[C@@]34[C@@H]2C[C@@H]([C@@H]13)[C@@]1(O)C[C@H](OC)[C@H]2C[C@@H]4[C@]1(O)[C@H]2OC`: the max response was -11.1% (inactive).

On to `CC(N)Cc1c[nH]c2ccccc12` (centres undefined), for which the molecule was called inactive.

For the molecule `CCN1C[C@]2(COC)[C@H](O)C[C@H](OC)[C@]34[C@@H]5C[C@]6(O)[C@H](OC(=O)c7ccccc7)[C@@H]5[C@@](O)([C@H]([C@H](OC)[C@H]23)[C@@H]14)[C@@H](O)[C@@H]6OC`, the call was inactive.

As to `CC(C)(C)c1cc(C(C)(C)C)c2c(c1)C(O)(C(F)(F)F)C(=O)O2` (centres undefined), the max response is 1.2% (inactive).

For `CN1[C@H]2C[C@H](OC(=O)[C@H](CO)c3ccccc3)C[C@@H]1[C@@H](O)C2`, the molecule was classed as inactive.

Consider `COc1cc2c(cc1OC)[C@@]13CCN4CC5=CCO[C@H]6CC(=O)N2[C@H]1[C@H]6[C@H]5C[C@H]43`, for which the max response was -25.1% (inactive).

On to `CC(=O)O[C@H]1C[C@@H](OC(C)=O)C(C)(C)C2C[C@@H](O)[C@]3(C)C(CC[C@@]4(C)[C@H](C5=CC(=O)OC5O)C[C@H]5O[C@]543)[C@]21C` (some centres undefined), for which the result was inactive.

On to `CC1=C2C[C@H]3[C@@H](CC=C4C[C@@H](O)CC[C@@]43C)[C@@H]2CC[C@]12O[C@@H]1C[C@H](C)CN[C@H]1[C@H]2C`, for which the result was inactive.

For `CCCN1CCO[C@H]2c3cc(O)ccc3OC[C@@H]21`, the molecule was called inactive.

Consider `C[C@H]1O[C@@H](O[C@H]2C[C@@H](O)[C@]3(CO)C4C(CC[C@]3(O)C2)[C@@]2(O)CC[C@H](C3=CC(=O)OC3)[C@@]2(C)C[C@H]4O)[C@@H](O)[C@@H](O)[C@H]1O` (some centres undefined), for which the Potency was 343 nM (active).

Consider `CC(C)(O)[C@H]1O[C@H]2CC[C@@]3(C)[C@@](O)(CC[C@H]4Cc5c([nH]c6ccccc56)[C@@]43C)C2=CC1=O`, for which the max response was 2.88% (inactive).

As to `CC12CCC3C(CCC4(O)CC(O)CCC34C=O)C1(O)CCC2C1=CC(=O)OC1` (centres undefined), the Potency was 1030 nM (active).

Consider `CC(=O)OC12C(O)C(C)C3(O)C4C=C(C)C(=O)C4CC(CO)=CC3C1C2(C)C` (centres undefined), for which the max response was -4.3% (inactive).
